Here are results for 110 sequences from the supplement of paper PMC4166925.

± gives the standard deviation of the averaged measurements. Over roughly 33,000 sequences, “E-score (dimensionless, -0.5 to 0.5)” has its median near -0.049; the highest 2% begin near 0.37. Many of the other results were omitted from the sample, so the highest values are more common in it than they were.

The subject of this experiment is T1, PmTbr T-box DNA-binding domain (GST fusion).
T1 sequence: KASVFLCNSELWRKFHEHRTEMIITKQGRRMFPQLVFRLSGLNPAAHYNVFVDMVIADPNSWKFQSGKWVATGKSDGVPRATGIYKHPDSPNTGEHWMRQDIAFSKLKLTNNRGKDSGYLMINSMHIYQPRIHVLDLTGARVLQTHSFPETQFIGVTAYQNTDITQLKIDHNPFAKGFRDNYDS
In words: PBM E-score of 8-mer (E-score (dimensionless, -0.5 to 0.5)); Tbr is Tbrain of the sea star Patiria miniata (Pm) or the sea urchin Strongylocentrotus purpuratus (Sp); higher = stronger binding preference. Particulars: the construct has about 5 more residues each side. How it is done:
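Universal protein-binding microarray (Agilent AMADID 016060, 60-bp probes with a 35-bp variable region) incubated with 200 nM GST-fused Patiria miniata Tbr T-box DNA-binding domain (residues 272-466) in PBS pH 7.5. Scored for every ungapped 8-mer (given with its reverse complement) by the Universal PBM Analysis Suite as E-score (modified Wilcoxon-Mann-Whitney enrichment, range -0.5 to 0.5; >0.45 counts as bound) and Z-score of median probe intensity. Two replicate arrays (datasets 1 and 2).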
In the case of GACTCAGA, the “PBM E-score of 8-mer” value was -0.213 ± 0.097.
The figure for GAGCGCAC is -0.0637 ± 0.099.
In the case of CTCAAATA, the “PBM E-score of 8-mer” value was -0.321 ± 0.072.
To GGTGTGGA belongs 0.432 ± 0.015; to AAACATTG, -0.0327 ± 0.00054; to AGAGTGAT, 0.239 ± 0.0043.
To CAAGTGCC belongs 0.284 ± 0.029.
As for ACAAGGTG, the “PBM E-score of 8-mer” value amounted to 0.429 ± 0.006.
As for GGTGCGAA, the “PBM E-score of 8-mer” value was 0.48957 ± 0.00016.
The figure for GAATCATA is 0.0757 ± 0.097; for GCAGGGTA it is -0.0138 ± 0.034.
To AAATGGCC belongs -0.316 ± 0.0079; to GGCGAACA, 0.0467 ± 0.018; to ATTAAGTC, -0.233 ± 0.059.
The figure for AAGTGTGC is 0.368 ± 0.0052.
Regarding CGAGGTGC, the “PBM E-score of 8-mer” value came to 0.457 ± 0.01.
To CGTGTCTA belongs 0.0962 ± 0.0027; to AACACTGA, 0.182 ± 0.069.
The figure for CAGGGTGC is 0.271 ± 0.036; for ACACCCCG it is 0.397 ± 0.029.
With AATAGGTG, the “PBM E-score of 8-mer” value turned out to be 0.428 ± 0.013.
To ATTCTCAA belongs 0.115 ± 0.051; to CCACCCTA, 0.0728 ± 0.0043; to AGGTGTGC, 0.44 ± 0.0051.
For the sequence GAGGTGGC, the “PBM E-score of 8-mer” value came out at 0.372 ± 0.036.
To GCGTGTAA belongs 0.0292 ± 0.033; to ATGGGCCA, -0.105 ± 0.04.
For ATGACACC, the “PBM E-score of 8-mer” value came to 0.463 ± 0.0098.
The figure for GCGCTCCC is -0.133 ± 0.028.
Consider CGAAGATC, for which the “PBM E-score of 8-mer” value is -0.07 ± 0.0097.
On to TATTCGGA, for which the “PBM E-score of 8-mer” value is -0.32 ± 0.033.
In the case of CGTATGCA, the “PBM E-score of 8-mer” value was -0.0979 ± 0.032.
For TGTGCTAA, the “PBM E-score of 8-mer” value is 0.346 ± 0.02.
In the case of GCCAGTCA, the “PBM E-score of 8-mer” value was found to be 0.0625 ± 0.0016.
In the case of ACGAGAAC, the “PBM E-score of 8-mer” value is 0.0117 ± 0.058.
For the sequence GCCTGTGA, the “PBM E-score of 8-mer” value is 0.107 ± 0.014.
Regarding GAAGGTGA, the “PBM E-score of 8-mer” value was determined as 0.406 ± 0.011.
As for AAGGTTTC, the “PBM E-score of 8-mer” value is 0.0322 ± 0.0076.
The figure for CCACCCTC is 0.0601 ± 0.017.
The figure for GTCGCCAA is 0.288 ± 0.038; for ACACTTAT it is 0.387 ± 0.0076; for CGTGTCCC it is -0.0561 ± 0.065.
GCACAACA: the “PBM E-score of 8-mer” value is 0.17 ± 0.013.
To CATTGCCG belongs 0.0765 ± 0.039; to ACACTGAC, 0.209 ± 0.018; to ACTGCGAG, 0.179 ± 0.04.
As for ACACATCA, the “PBM E-score of 8-mer” value came out at 0.299 ± 0.017.
For GATGTCAC, the “PBM E-score of 8-mer” value was determined as 0.304 ± 0.0034.
The figure for GCTGTGAA is 0.3817 ± 0.0019.
Regarding GGCGCGAC, the “PBM E-score of 8-mer” value was 0.377 ± 0.025.
The figure for CTGTTAAA is 0.23 ± 0.015.
To ATTCGCGC belongs 0.39 ± 0.021.
The figure for ACTCACCG is -0.0077 ± 0.1; for AAATAGGT it is 0.0404 ± 0.07.
Consider ACAACGCA, for which the “PBM E-score of 8-mer” value was determined as 0.105 ± 0.03.
The figure for ACTGGCAC is 0.264 ± 0.015; for CGAGGGCA it is -0.019 ± 0.015; for ATAACACC it is 0.465 ± 0.0066.
The figure for ATCGCTTC is 0.0264 ± 0.017; for TAGCTCAA it is -0.184 ± 0.04.
To TAACCTCA belongs -0.152 ± 0.0019.
Turning to ATTAACAA, the “PBM E-score of 8-mer” value was 0.173 ± 0.14.
To ATAATGCC belongs -0.174 ± 0.081.
On to GGCGTGAC, for which the “PBM E-score of 8-mer” value came to 0.386 ± 0.017.
Consider ACTCAAGT, for which the “PBM E-score of 8-mer” value was -0.000135 ± 0.051.
The figure for AGGGTGAC is 0.326 ± 0.031; for ATCCTTCA it is -0.143 ± 0.044; for GAAAATAA it is -0.0661 ± 0.086.
CTGTCAAA: the “PBM E-score of 8-mer” value was 0.266 ± 0.04.
To ATCTACCG belongs -0.157 ± 0.067; to GGTCGATA, 0.0375 ± 0.069; to GACACCCA, 0.388 ± 0.032.
To CTAGTAGA belongs -0.0181 ± 0.012; to TGTGTTAA, 0.365 ± 0.029; to AATTCATC, -0.0277 ± 0.0079.
Take CCAGAGGC: the “PBM E-score of 8-mer” value was determined as 0.0947 ± 0.07.
With CACAGGTG, the “PBM E-score of 8-mer” value was determined as 0.461 ± 0.0062.
For the sequence ACCTTATA, the “PBM E-score of 8-mer” value is 0.221 ± 0.084.
To CATCTATC belongs -0.196 ± 0.023; to GTGATAGA, 0.297 ± 0.042; to GTGTGACA, 0.4709 ± 0.0035.
As to GACACCGA, the “PBM E-score of 8-mer” value is 0.286 ± 0.024.
Consider CAATGGAA, for which the “PBM E-score of 8-mer” value was -0.144 ± 0.028.
To CTAGCGTA belongs 0.0249 ± 0.015.
As to GTCATCAC, the “PBM E-score of 8-mer” value was 0.2787 ± 0.00098.
On to AGGGGGTG, for which the “PBM E-score of 8-mer” value turned out to be 0.316 ± 0.027.
The figure for ATGTTGGA is -0.0683 ± 0.0083; for CGTTCACC it is -0.0379 ± 0.073; for ATCTCAAC it is 0.0437 ± 0.036.
The figure for AAAAGCGG is -0.261 ± 0.1; for AACACGAT it is 0.291 ± 0.018.
In the case of AACACTCA, the “PBM E-score of 8-mer” value is 0.323 ± 0.0094.
ATGTCCGG: the “PBM E-score of 8-mer” value was -0.174 ± 0.071.
The figure for AACCTGAG is 0.0264 ± 0.17; for CCCCAGAC it is -0.109 ± 0.082.
Consider AGATGTTG, for which the “PBM E-score of 8-mer” value is 0.0167 ± 0.014.
To AACCTTCG belongs -0.135 ± 0.0027.
To AAAATCGT belongs 0.158 ± 0.078; to AGTTAGCA, 0.32 ± 0.023; to CCCAGAAC, -0.157 ± 0.065.
With ATTGTCGA, the “PBM E-score of 8-mer” value is 0.0764 ± 0.052.
The figure for CAGACACC is 0.355 ± 0.0066; for AGAGGTGC it is 0.411 ± 0.0084; for TAGTGTAA it is 0.185 ± 0.072.
Turning to TAGTGGGA, the “PBM E-score of 8-mer” value was -0.0944 ± 0.019.
For AGGTGATA, the “PBM E-score of 8-mer” value was 0.468 ± 0.0054.
As for TCTGAGAA, the “PBM E-score of 8-mer” value was -0.135 ± 0.0068.
To ATGAGAAA belongs -0.182 ± 0.17; to ATTCTCAG, 0.0465 ± 0.077; to GTTGACAA, 0.3821 ± 0.0035.
